PolyA inhibitor: blocks polyadenylation in yeast reporter cells. S. cerevisiae SKY197-pL101 polyadenylation reporter, beta-gal luminescence; efflux-impaired pdr1/pdr3 knockout yeast; score 100 = 6 SD above DMSO. activity score, % at 12 µM. 300,000 compounds, 0.02% hits. AID 1875;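 active = lowest replicate activity score at least 50, where 100 means six control SD above control mean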;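 note: yeast exposed to compound for 9 h at 30 °C; higher score means more reporter readthrough which indicates perturbed polyadenylation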
APOBEC3A inh: human APOBEC3A DNA deaminase inhibition | P31941 | recombinant A3A, FAM/TAMRA ssDNA deamination fluorescence | inhibition, % at 20 µM | 330,000 compounds, 0.41% hits | AID 493011;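 active = at least 40% inhibition at 20 µM here, with at most 30% in a related deaminase screen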;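 note: plate controls were A3A with DMSO for no effect and wells lacking A3A enzyme for full effect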
Target sequence (P31941 whole entry, looked up): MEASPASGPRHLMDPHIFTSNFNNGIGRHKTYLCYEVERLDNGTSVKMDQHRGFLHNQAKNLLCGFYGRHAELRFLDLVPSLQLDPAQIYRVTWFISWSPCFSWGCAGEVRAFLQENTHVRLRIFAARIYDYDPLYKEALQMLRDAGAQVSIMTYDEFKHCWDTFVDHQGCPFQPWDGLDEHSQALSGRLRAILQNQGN
NALP1 inh: blocks the NALP1 inflammasome reconstituted in yeast; S. cerevisiae NALP1/ASC/caspase-1 growth, X-gal OD620, 72 h; inhibition, % at 10 µM; 280,000 compounds, 0.61% hits; AID 2071; in the data active = inhibition mostly above about 24%, no sharp cut-off; inactive = mostly below about 32%
APOBEC3G inh: blocks human APOBEC3G single-stranded DNA deamination | Q9HC16 | recombinant A3G, ssDNA deamination FAM/TAMRA fluorescence | inhibition, % at 20 µM | 330,000 compounds, 0.28% hits;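 active = inhibition of at least 40% at 20 µM, with no more than 30% in the related APOBEC3A deaminase screen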;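 note: plate controls were DMSO wells with A3G for no effect and wells lacking A3G enzyme for full effect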
Target sequence (Q9HC16 whole entry, looked up): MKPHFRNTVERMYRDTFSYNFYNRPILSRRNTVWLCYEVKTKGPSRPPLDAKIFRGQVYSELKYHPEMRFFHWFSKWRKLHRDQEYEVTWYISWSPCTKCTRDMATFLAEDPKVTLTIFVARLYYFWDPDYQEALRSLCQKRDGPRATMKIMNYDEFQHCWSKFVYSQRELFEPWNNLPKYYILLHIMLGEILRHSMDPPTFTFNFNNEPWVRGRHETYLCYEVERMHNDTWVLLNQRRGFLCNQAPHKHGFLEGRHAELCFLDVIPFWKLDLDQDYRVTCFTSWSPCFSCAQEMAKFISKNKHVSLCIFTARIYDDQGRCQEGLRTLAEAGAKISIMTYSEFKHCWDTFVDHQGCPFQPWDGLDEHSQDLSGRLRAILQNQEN
Active calls of the source: *; ? = inconclusive; nt = not tested or not shown; + = active, no number. Rows were chosen to be rich in hits. Some 1.2% of all compounds tested hit in one or more screens of this group.

SMILES	PolyA inhibitor	APOBEC3A inh	NALP1 inh	APOBEC3G inh
Cc1c(NC(=O)COC(=O)/C=C/c2cccc(Cl)c2)c(=O)n(-c2ccccc2)n1C	nt	-2.6	nt	-7.3
CCOC(=O)CC(NS(=O)(=O)c1ccc(OC)c(OC)c1)c1cccc([N+](=O)[O-])c1 (stereo not given)	15.2	0.3	28.6	0.4
CCCn1c(-c2ccc(F)cc2)n[nH]c1=S	0.1	-5.2	-32.2	36.4
CC1C/C(=C\c2cccnc2)C(=O)/C(=C/c2cccnc2)C1 (stereo not given)	nt	nt	67.5*	nt
COc1ccc([C@H]2CC(=O)C=C(c3ccc(CNC(=O)OC(C)(C)C)cc3)C2)cc1	nt	-1.6	nt	-7.9
COc1ccc(OC)c(NC(=O)C2CCN(c3ncccn3)CC2)c1	nt	-0.6	20.5	-1.9
CCCN(CC1CC1)C(=S)Nc1ccc(Oc2ccccc2)cc1	-2.6	-2.3	61.2*	0.2
Cc1cc(C(=O)Nc2ccc3c(c2)OCCO3)ccc1[N+](=O)[O-]	2.9	-7.8	41.3*	-5.7
Cc1ccc(S(=O)(=O)c2nnn3c2nc(N2CCN(c4ccccn4)CC2)c2ccccc23)cc1C	5.8	-0.8	8.6	-3.0
CCCc1nc(C)cc(N2CCN(c3ccccc3)CC2)n1	-7.8	1.8	24.1	-1.6
OC(COC(c1ccc(Cl)cc1)c1ccc(Cl)cc1)CN1CCN(c2ccccn2)CC1 (stereo not given)	25.5	-0.2	44.7*	-4.6
COc1ccc(/C=C(\NC(=O)c2ccc(C)cc2)C(=O)Nc2ccc(C(=O)O)cc2)cc1	-8.9	-1.1	-0.8	-4.7
Cc1ccc(Sc2ccc(NC(=O)CCl)cc2)cc1C	-29.3	-0.9	57.3*	-3.6
O=C(O)C[C@@H](CNC(=O)COc1ccc2ccc(=O)oc2c1)c1ccc(Cl)cc1	12.7	-3.6	8.2	-6.9
C/[N+]([O-])=C\CC(=O)c1ccc(-c2ccccc2)cc1	-30.4	-1.2	28.8*	-5.6
COc1ccc2nc(NC(=O)c3ccccc3O)sc2c1	5.0	-6.3	19.8	-6.9
Cc1ccc(NC(=S)N(CCN(C)C)Cc2cc3cc(C)ccc3[nH]c2=O)cc1	-0.2	-2.9	17.9*	-7.4
O=C(/C(=N\O)n1cncn1)c1ccc(Cl)cc1Cl	2.2	-3.6	27.1	-5.7
COCCOC(=O)/C(=C/c1ccc(OC(=O)c2ccccc2)cc1)C(C)=O	-49.8	0.2	61.3*	-5.7
Cc1c(C=O)c(C=O)c(C)n1Cc1ccccc1	1.7	0.1	37.2*	-0.5
Cc1csc(NC(=O)C(CC(C)C)NS(=O)(=O)c2ccc3c(c2)oc(=O)n3C)n1 (stereo not given)	?	0.4	45.9*	-4.6
CN(C(=O)COC(=O)CNC(=O)c1sc2ccccc2c1Cl)C1CCS(=O)(=O)C1 (stereo not given)	nt	-1.2	nt	-2.9
N=c1n(CCN2CCCCC2)c2ccccc2n1CC(O)c1ccc(Cl)c(Cl)c1 (stereo not given)	-10.6	-2.7	43.4*	-3.3
CCn1nc(NC(=O)C(C)C)c2cc3cccc(C)c3nc21	-12.9	-2.1	21.9	-7.9
CC(NC(=O)CNC(=O)[C@@H]1Cc2ccccc2CN1)c1ccccc1 (stereo not given in full)	7.5	-2.1	-2.1	-1.6
SMILES	PolyA inhibitor	APOBEC3A inh	NALP1 inh	APOBEC3G inh
Nc1nc2nccc(-c3ccc(Cl)cc3)n2n1	nt	-2.4	36.3*	-3.1
O=C(CCNC(=O)N1CC(=O)Nc2ccccc21)Nc1ccc(Br)cc1F	12.5	-2.1	17.5	-1.5
CCOc1ccc(C(=O)C(CN2CCOCC2)c2ccccc2)cc1 (stereo not given)	-39.0	nt	84.5*	nt
COc1cnc(-c2ccccn2)nc1Oc1cccc(C(F)(F)F)c1	26.2	-2.0	7.0	0.2
CC(=O)c1c(C)n(-c2ccccc2)c2ccc(OCC(N)=O)cc12	17.1	-5.7	5.8	-6.7
O=c1cc(CNCCCO)c2ccccc2[nH]1	3.1	-2.9	26.4*	-0.7
COC(=O)c1ccc(NC(=O)Cc2ccc(C)cc2)cc1	19.6	-2.5	35.4*	-2.4
COc1ccc(OCc2cc(C(=O)NCC(C)Oc3cccnc3)no2)c(Cl)c1 (stereo not given)	-13.6	-2.2	-0.2	-10.7
CCC(=O)OCC(=O)c1c(N)n(Cc2ccccc2)c(=O)n(C)c1=O	6.8	-0.6	32.1*	-7.6
CCc1cccc(C)c1NC(=O)C1CCCN1C(=O)NCc1ccccc1 (stereo not given)	8.1	-2.3	15.4	-8.8
OCC(O)C(O)C(O)C(O)c1nc2ccccc2[nH]1 (stereo not given)	3.5	-5.2	25.1*	-7.6
N#Cc1ccc(C(=O)OCC(=O)N2CCCCCC2)cc1	nt	-1.8	nt	-9.7
CC(C)(C)c1ccc(Cn2c(=O)cnc3ccccc32)cc1	1.5	0.3	5.4	0.6
O=C(/C=C/Nc1ccccc1F)c1cccs1	4.7	18.2	56.6*	9.5
CC(C)(ONC(=O)Nc1ccccc1Cl)C(=O)O	-3.2	-4.1	29.8*	-13.7
Cc1cnc(NC(=O)c2cccs2)s1	-27.7	-6.2	34.5*	-7.0
S=c1[nH]nc(C2COc3ccccc3O2)o1 (stereo not given)	-4.0	0.5	-0.2	-5.3
CCOC(=O)c1c(-c2ccc(C)cc2)cn2ccccc12	-18.5	-0.7	0.6	-0.7
CCCCn1nc(C(=O)NCC(=O)Nc2c(C)cccc2C)c2ccccc2c1=O	nt	-2.0	nt	-4.6
COc1ccc(C(=O)Nc2cnn(Cc3c(F)cccc3Cl)c2)cc1OC	5.8	1.1	nt	-1.7
CCn1c(SCC(=O)N2CCCC(C)C2)nnc1-c1ccc(S(=O)(=O)N2CCN(C)CC2)cc1 (stereo not given)	1.5	0.4	35.2*	-1.1
COc1ccc(-n2cccc2/C=C/[N+](=O)[O-])cc1	-12.6	-1.0	113.5*	-7.3
Oc1cc2c(cc1C(c1ccc(Br)cc1)N1CCCC1)OCO2 (stereo not given)	nt	1.7	43.2*	-2.8
COc1ccc(NC(=O)CSc2nnc(Cc3ccccc3)c(=O)n2N)cc1OC	6.1	0.8	nt	-4.1
O=C(NN=C1C2CC3CC(C2)CC1C3)c1cccs1	6.1	-2.9	40.9*	-6.0
CCc1c(C)sc(NC(=O)c2ccoc2C)c1C(N)=O	-6.6	-0.1	1.0	60.4*
Cc1c(C(=O)Nc2nonc2-c2ccc(F)cc2)oc2ccc(F)cc12	103.1*	-0.1	-2.7	-7.4
NC(=O)c1ccsc1NC(=O)c1coc2ccccc2c1=O	7.9	-2.8	-3.8	-4.2
CCC(OC(=O)C1=Cc2ccccc2OC1)C(=O)NCc1ccco1 (stereo not given)	21.4	3.8	33.3*	-3.7

Bioassay records as filed in PubChem.
